Results as given in article PMC7826789 (International Journal of Molecular Sciences, 2021).

Tests used:
Settings in all cases: Compound Concentration (nM):1000
[1] = test system: TXK
[2] = test system: TYK2(JH1domain-catalytic)
[3] = test system: TYK2(JH2domain-pseudokinase)
[4] = test system: TYRO3
[5] = test system: ULK1
[6] = test system: ULK2
[7] = test system: ULK3
[8] = test system: T1, VEGFR2
T1 construct: gene KDR

[9] = test system: T2, VPS34
T2 construct: gene PIK3C3

[10] = test system: VRK2
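Further: KINOMEscan scanMAX binding as percent activity remaining versus control; lower means stronger binding.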

SMILES	Percent Control [1] [%]	Percent Control [2] [%]	Percent Control [3] [%]	Percent Control [4] [%]	Percent Control [5] [%]	Percent Control [6] [%]	Percent Control [7] [%]	Percent Control [8] [%]	Percent Control [9] [%]	Percent Control [10] [%]
COc1cc(C=NNc2ncnc3c2cnn3-c2ccccc2)ccc1O [GW513184X]	100	47	8	100	100	100	67	95	100	100
COc1cccc(-c2c[nH]c3c(N/N=C/c4ccncc4)ncnc23)c1 [GW814408X]	100	19	0.1	100	100	91	68	61	65	100
NS(=O)(=O)c1ccc(Nc2ncc(-c3ccccc3)o2)cc1 [GW572399X]	100	100	100	100	100	91	88	22	100	100
O=C1Nc2ccc(C(=O)c3ccco3)cc2C1=Cc1cc(Cl)c(O)c(Cl)c1 [GW406108X]	100	35	41	86	–	71	60	78	11	74
CCS(=O)(=O)c1ccc(OC)c(Nc2ncc(-c3cccc(F)c3)o2)c1 [GW621970X]	42	100	100	73	88	95	100	2.4	100	93
NS(=O)(=O)c1ccc(N/N=C2\C(=O)Nc3ccc(Cl)cc32)cc1 [GW280670X]	100	98	100	100	100	100	100	52	100	100
COc1ccc(COc2ccc(Cc3cnc(N)nc3N)cc2OC)cc1 [GW632580X]	90	100	100	71	90	90	96	85	67	81
O=C(Nc1n[nH]c2nc(-c3ccc(O)cc3)c(Br)cc12)C1CC1 [SB-725317]	100	52	100	100	100	100	100	57	100	100
NS(=O)(=O)c1ccc(N/N=C2\C(=O)Nc3ccc(C(=O)NCCc4c[nH]cn4)cc32)cc1 [GW300660X]	100	81	84	100	38	37	65	79	86	100
Cl.O=S1CCN(Cc2ccc(-c3ccc4ncnc(Nc5ccc(OCc6ccccc6)c(F)c5)c4c3)o2)CC1 [GW576924A]	100	100	100	100	90	100	94	97	100	100
CN1CCN(C(=O)c2ccc(NC(=O)Nc3ccc(N(C)c4ccnc(Nc5ccc(CS(C)(=O)=O)cc5)n4)cc3)cc2)CC1.Cl [GW830263A]	15	4.2	6.5	92	79	78	7.6	1.1	74	93
COC(=O)Nc1nc2ccc(Oc3ccc(NC(=O)Nc4cc(C(F)(F)F)ccc4F)cc3)cc2s1.Cl [GW693917A]	77	100	100	71	62	84	78	13	76	73
Cl.O=C(O[C@H]1CN[C@H](C#Cc2cc3ncnc(Nc4ccc5c(cnn5Cc5ccccc5)c4)c3s2)C1)N1CCOCC1 [GSK200398A]	83	100	97	100	62	86	91	89	98	87
CC1=C(C(=O)Nc2ccc3[nH]ncc3c2)C(c2ccc3ccccc3c2)CC(=O)N1 (centres unmarked) [GSK270822A]	91	10	58	83	82	79	93	90	79	36
Cl.c1ccc(Cc2nc3ccc(Nc4ncnc5ccccc45)cc3[nH]2)cc1 [GR269666A]	100	100	100	90	67	100	93	72	100	100
CCn1c(-c2nonc2N)nc2c(C#CC(C)(C)O)nc(OCCNC)cc21.Cl [GSK949675]	100	95	95	100	88	100	94	83	100	67
CN(C)CCNC(=O)Nc1ccc(N(C)c2ccnc(Nc3ccc(CS(C)(=O)=O)cc3)n2)cc1.Cl [GW830900A]	61	35	49	85	94	97	80	21	77	100
Cl.O=C(Nc1ccc(Oc2ccc3[nH]c(NC(=O)c4ccccc4)nc3c2)cc1)Nc1cc(C(F)(F)F)ccc1F [GW709042A]	97	100	100	94	100	100	100	49	100	100
Cc1cc(O)cc(C)c1/C=C/c1cncc(C(N)=O)c1 [GW435821X]	100	100	90	100	100	97	98	87	100	100
COc1ccc2c(-c3ccnc(Nc4cccc(OC(F)(F)F)c4)n3)cnn2n1 [GW810372X]	67	98	75	100	100	100	100	73	29	95

SMILES	Percent Control [1] [%]	Percent Control [2] [%]	Percent Control [3] [%]	Percent Control [4] [%]	Percent Control [5] [%]	Percent Control [6] [%]	Percent Control [7] [%]	Percent Control [8] [%]	Percent Control [9] [%]	Percent Control [10] [%]
COc1ccc2cc(-c3c(-c4ccncc4)nc(-c4ccc(S(C)(=O)=O)cc4C)n3C)ccc2c1 [SB-633825]	90	73	100	72	72	88	73	49	86	58
CCS(=O)(=O)c1ccc(OC)c(Nc2ncc(-c3cccc(OC)c3)o2)c1 [GW580509X]	74	100	100	100	87	80	99	23	100	100
COc1ccccc1-c1cc(/C=C2\C(=O)Nc3ncc(Br)cc32)cc(Br)c1O [GW442130X]	100	76	100	100	85	100	78	100	77	89
COc1cc2ncn(-c3cc(O[C@H](C)c4ccccc4Cl)c(C(N)=O)s3)c2cc1OC [GSK237701A]	96	45	97	100	92	75	100	33	0.3	80
CC(C)COC(=O)c1ccc2c(c1)/C(=C/Nc1ccc(S(N)(=O)=O)cc1)C(=O)N2 [GW416981X]	100	42	100	100	0.1	0.3	13	63	100	100
CCc1ccc(Oc2nccc(-c3c(-c4ccc(F)cc4)ncn3C3CCNCC3)n2)cc1 [SB-242719]	91	100	100	62	92	77	92	100	64	69
NS(=O)(=O)c1ccc(N/N=C2\C(=O)Nc3ccc(-c4cnco4)cc32)cc1 [GW276655]	76	24	37	40	84	82	40	71	92	89
Nc1ncnc2occ(-c3ccc(NC(=O)Nc4cc(C(F)(F)F)ccc4F)cc3)c12 [GW770249X]	100	100	100	100	100	93	100	0.9	100	100
Cl.O=C(Nc1ccc(Oc2ccc3[nH]c(NC(=O)c4ccco4)nc3c2)cc1)Nc1cc(C(F)(F)F)ccc1F [GW683134A]	80	100	100	71	100	89	62	20	100	100
CN(C)c1cc2c(Nc3ccc4c(cnn4Cc4ccccc4)c3)ncnc2cn1 [GW282974X]	89	100	100	100	–	85	91	94	78	81
COc1cc(/C=N/Nc2ncnc3[nH]ncc23)ccc1O [GW578748X]	83	43	0.2	99	48	43	6.1	52	87	100
C[C@@H](Oc1cc(-n2cnc3ccc(OC4CCN(C)CC4)cc32)sc1C(N)=O)c1ccccc1Cl [GSK579289A]	60	100	93	92	71	44	100	64	29	95
COc1ccc2[nH]c3c4[nH]c5ccc(OC)cc5c4c4c(c3c2c1)C(=O)NC4=O [GW296115X]	100	87	84	71	100	87	43	59	80	98
C/C(Nc1ccc(S(N)(=O)=O)cc1)=C1/C(=O)Nc2ccccc21 [GW335962X]	100	77	100	100	62	52	83	1.2	81	80
COc1cc(N2CCN(C(C)C)CC2)ccc1Nc1nc(Nc2ccc(F)cc2C(=O)NC[C@@H](O)CO)c2cc[nH]c2n1 [GSK1392956A]	92	100	100	74	65	77	100	100	82	68
COc1cc2ncnc(Nc3ccc4c(cnn4Cc4ccccc4)c3)c2cc1OC.Cl [GW282449A]	100	100	100	51	74	100	100	79	100	100
COc1cc(C)c(N(C)C(=O)CN(C)C)cc1Nc1nc(Nc2cccc(F)c2C(N)=O)c2cc[nH]c2n1 [GSK2219385]	90	100	100	100	72	80	100	100	82	62
COc1cccc(-n2ncc3c(N/N=C/c4ccncc4)ncnc32)c1 [GW784752X]	90	88	11	74	67	69	100	75	100	85
NS(=O)(=O)c1ccc(N/N=C2\C(=O)Nc3ccc(C(=O)NCc4ccncc4)cc32)cc1 [GW300657X]	100	70	31	80	15	26	31	84	71	74
CC1=C(C(=O)Nc2ccc3[nH]ncc3c2)C(c2ccc(Cl)c(Cl)c2)CC(=O)N1 (centres unmarked) [GSK299115A]	100	14	100	89	81	72	87	92	83	72
